Key:
Type in all cases: functional
Plasmodium falciparum [1] = assay: GSK_TCMDC: Inhibition of Plasmodium falciparum 3D7 in whole red blood cells, using parasite LDH activity as an index of growth. Test compounds present at 2uM
Plasmodium falciparum [2] = assay: GSK_TCMDC: Inhibition of Plasmodium falciparum Dd2 in whole red blood cells, using parasite LDH activity as an index of growth. Test compounds present at 2uM
HepG2 = assay: GSK_TCMDC: Percent inhibition of human HepG2 cell line. Test compounds present at 10uM.

Compound: CC(C)CCN1CCCN(Cc2ccc(C(=O)NCc3ccc(Cl)cc3)cc2)CC1.O=C(O)C(F)(F)F
- Inhibition (Plasmodium falciparum [1]): 84%
- Inhibition (Plasmodium falciparum [2]): 0%
- Inhibition (HepG2): 16%

Compound: O=C(O)C(F)(F)F.O=S(=O)(NCCN1CCCC1)c1ccc(-c2ccc(CNCc3ccccc3)cc2)cc1
- Inhibition (Plasmodium falciparum [1]): 99%
- Inhibition (Plasmodium falciparum [2]): 28%
- Inhibition (HepG2): 47%

Compound: COc1ccccc1NC(=O)Nc1ccc(-c2ccc(-c3nc4cc(C(F)(F)F)ccc4[nH]3)cc2)cc1
- Inhibition (Plasmodium falciparum [1]): 100%
- Inhibition (Plasmodium falciparum [2]): 61%
- Inhibition (HepG2): 52%

Compound: COc1ccccc1CN1CCC(CNC(=O)c2cc(-c3ccc(N(C)C)cc3)cs2)C1.O=C(O)C(F)(F)F (stereo not given)
- Inhibition (Plasmodium falciparum [1]): 82%
- Inhibition (Plasmodium falciparum [2]): 16%
- Inhibition (HepG2): 17%

Compound: O=C(Nc1cccc(Cl)c1)c1cnc(N2CCN(c3ccncc3)CC2)c(Cl)c1.O=C(O)C(F)(F)F
- Inhibition (Plasmodium falciparum [1]): 100%
- Inhibition (Plasmodium falciparum [2]): 97%
- Inhibition (HepG2): 54%

Compound: COc1ccccc1NC(=O)Nc1cccc(-c2cccc(-c3nc4cccc(C)c4[nH]3)c2)c1
- Inhibition (Plasmodium falciparum [1]): 100%
- Inhibition (Plasmodium falciparum [2]): 90%
- Inhibition (HepG2): 11%

Compound: COc1cc(NC(=O)c2c(-c3c(F)cccc3Cl)noc2C)c(OC)cc1Cl
- Inhibition (Plasmodium falciparum [1]): 89%
- Inhibition (Plasmodium falciparum [2]): 17%
- Inhibition (HepG2): 0%

Compound: CNc1c2c(nc3ccc(NC(=O)CCCCCCc4ccccc4)cc13)CCCC2.Cl
- Inhibition (Plasmodium falciparum [1]): 100%
- Inhibition (Plasmodium falciparum [2]): 82%
- Inhibition (HepG2): 0%

Compound: Cc1cc2nc(-c3ccc(C(=O)NCc4ccc(Cl)c(Cl)c4)cc3)[nH]c2cc1C
- Inhibition (Plasmodium falciparum [1]): 96%
- Inhibition (Plasmodium falciparum [2]): 83%
- Inhibition (HepG2): 6%

Compound: Cc1[nH]c(C)c(-c2ccc(Oc3cccc(Cl)c3)cc2)c(=O)c1Br
- Inhibition (Plasmodium falciparum [1]): 98%
- Inhibition (Plasmodium falciparum [2]): 97%
- Inhibition (HepG2): 46%

Compound: COCCN1CCC(NCC(C)(C)c2nc(-c3ccc(Cl)c(O)c3)c(-c3ccncc3)[nH]2)CC1.Cl
- Inhibition (Plasmodium falciparum [1]): 100%
- Inhibition (Plasmodium falciparum [2]): 47%
- Inhibition (HepG2): 0%

Compound: COc1ccc(C=NNc2nc3ccccc3[nH]2)cc1O
- Inhibition (Plasmodium falciparum [1]): 95%
- Inhibition (Plasmodium falciparum [2]): 13%
- Inhibition (HepG2): 15%

Compound: N=C(N)NC(=O)Nc1cc(Cl)c(Cl)c(Cl)c1
- Inhibition (Plasmodium falciparum [1]): 100%
- Inhibition (Plasmodium falciparum [2]): 100%
- Inhibition (HepG2): 0%

Compound: O=C(Nc1ccc(C(F)(F)F)cc1)c1ccc(S(=O)(=O)NC2CCN(CC3CCCCC3)CC2)cc1.O=C(O)C(F)(F)F
- Inhibition (Plasmodium falciparum [1]): 100%
- Inhibition (Plasmodium falciparum [2]): 20%
- Inhibition (HepG2): 30%

Compound: CCCCN1CCCN(Cc2cccc(NC(=O)c3ccc(-c4ccccc4)cc3)c2)CC1.O=C(O)C(F)(F)F
- Inhibition (Plasmodium falciparum [1]): 92%
- Inhibition (Plasmodium falciparum [2]): 8%
- Inhibition (HepG2): 19%

— ChEMBL document CHEMBL1157539, “Thousands of chemical starting points for antimalarial lead identification” (Nature, 2010)
